Records with an inconclusive call do not appear. Active and inactive are the calls of the source. Calls follow the shape of the dose curve; as a rule, active = well fitted activation curve with a large enough effect; inconclusive = small, poorly fitted or top-dose-only effect; inactive = flat fitted curve, though single readings scatter.
Assay: Validation screen for small molecules that induce DNA re-replication in MCF 10A normal breast cells (AID 463097); also: nearly all actives have a fitted effect of over 60% in size; as to re-replication induction: 0% is about no effect
Conditions: MCF 10A cells, DNA re-replication phenotype imaging; series mostly up to 46.1 µM; re-replication induction: at the top concentration
From the text: NIH Molecular Libraries Probe Production Network [MLPCN]
NIH Chemical Genomics Center [NCGC]
Assay Provider: Melvin DePamphilis, NICHD, NIH
Eukaryotic cells normally restrict genome duplication to once per cell division. When this process is aberrant, DNA re-replication occurs when cells reinitiate DNA replication before the first round of replication is complete. DNA re-replication induces the DNA damage response, arrests cell proliferation, and triggers apoptosis. The cell cycle components cyclin A, Cdt-1, Cdc6 and geminin are critical regulators of this process and their misregulation results in DNA re-replication in normal and cancer cells. To identify compounds that induce re-replication in normal cells, an image-based assay was used to measure DNA content of nuclei, as detected by the fluorescent DNA binding dye, Hoechst. Cell nuclei were imaged by a fluorescence scanning plate imager and compounds that induce DNA re-replication were identified by the increase of nuclei with elevated fluorescence intensity.
For screening, 250 cells in 5 uL/well were dispensed into black clear 1536-well plates (Aurora) using a solenoid-based dispenser. Following transfer of 23 nL compound or DMSO vehicle by a pin tool, the plates were incubated 48 hr at 37 C and 5% CO2. After addition of 1 uL/well Hoescht stain, the plates were incubated 40 min at 37 C, 5% CO2 and total intensity of fluorescent objects (nuclei) were enumerated by an Acumen Explorer Ex3 (TTP LabTech) fluorescence scanning plate imager (405 nm excitation, 500-530 nm emission).
Keywords: NIH Roadmap, MLPCN, MLI, MLSMR, qHTS, NCGC, DNA replication, cancer
Potency is read from the fitted curve at half-maximal effect.

Structure (SMILES)	re-replication induction	Potency
O=C1c2c(O)ccc(O)c2C(=O)c2c(NCCNCCO)ccc(NCCNCCO)c21	-17.9% (inactive)	
CN1C2CCC1CC(OC(=O)C(CO)c1ccccc1)C2 (stereo not given)		inactive
Nc1ccn([C@H]2CC[C@@H](CO)O2)c(=O)n1	3.37% (inactive)	
CCc1cccc2c3c([nH]c12)C(CC)(CC(=O)O)OCC3 (stereo not given)	-2.19% (inactive)	
O=c1[nH]cc(F)c(=O)[nH]1	14.2% (inactive)	
CC(C)NCC(O)c1ccc(O)c(O)c1 (stereo not given)		inactive
CN1CCC(=C2c3ccccc3C=Cc3ccccc32)CC1	21.6% (inactive)	
Nc1c2c(nc3ccccc13)CCCC2	-1.92% (inactive)	
COc1ccc2c(c1)c(CC(=O)O)c(C)n2C(=O)c1ccc(Cl)cc1	3.51% (inactive)	
O=c1c(-c2ccc(O)cc2)coc2cc(O)cc(O)c12	27.2% (inactive)	
Cc1cnc(C(=O)NCCc2ccc(S(=O)(=O)NC(=O)NC3CCCCC3)cc2)cn1	-0.923% (inactive)	
Cc1ccc(C(=O)Nc2ccc(S(=O)(=O)O)c3cc(S(=O)(=O)O)cc(S(=O)(=O)O)c23)cc1NC(=O)c1cccc(NC(=O)Nc2cccc(C(=O)Nc3cc(C(=O)Nc4ccc(S(=O)(=O)O)c5cc(S(=O)(=O)O)cc(S(=O)(=O)O)c45)ccc3C)c2)c1	5.16% (inactive)	
CC(C)(Oc1ccc(C2CC2(Cl)Cl)cc1)C(=O)O (stereo not given)	-3.04% (inactive)	
O=C1N(c2ccccc2)c2ccccc2C1(Cc1ccncc1)Cc1ccncc1	3.94% (inactive)	
O=C(c1ccc(F)cc1)C1CCN(CCn2c(=O)[nH]c3ccccc3c2=O)CC1	14.8% (inactive)	
Cn1cnc2c1c(=O)[nH]c(=O)n2C	2.08% (inactive)	
Nc1nnc(-c2cccc(Cl)c2Cl)c(N)n1	0.87% (inactive)	
Cc1ccccc1N1C(=O)c2cc(S(N)(=O)=O)c(Cl)cc2NC1C (stereo not given)	0.365% (inactive)	
CN1C(C(=O)Nc2ccccn2)=C(O)c2ccccc2S1(=O)=O	-3.79% (inactive)	
CN1CCC(=C2c3ccccc3CC(=O)c3sccc32)CC1	-0.0384% (inactive)	

Structure (SMILES)	re-replication induction	Potency
CC(C)NCC(O)COc1ccc(CCOCC2CC2)cc1 (stereo not given)	7.79% (inactive)	
NC(=O)NO	-3.96% (inactive)	
NS(=O)(=O)c1cc2c(cc1Cl)NCNS2(=O)=O	2.47% (inactive)	
N[C@@H](Cc1c[nH]c2ccc(O)cc12)C(=O)O	-5.65% (inactive)	
CC(COc1ccccc1)N(CCCl)Cc1ccccc1 (stereo not given)	0.39% (inactive)	
NC(CO)C(=O)NNCc1ccc(O)c(O)c1O (stereo not given)	-1.41% (inactive)	
CCC1(C)CC(=O)NC1=O (stereo not given)	-1.19% (inactive)	
NC12CC3CC(CC(C3)C1)C2	1.47% (inactive)	
NCCS(=O)(=O)O	-5.42% (inactive)	
CC(C(=O)O)c1cccc(C(=O)c2ccccc2)c1 (stereo not given)	-4.89% (inactive)	
Fc1ccc([C@@H]2CCNC[C@H]2COc2ccc3c(c2)OCO3)cc1	16.8% (inactive)	
C[C@](N)(Cc1ccc(O)c(O)c1)C(=O)O	-11.3% (inactive)	
Clc1ccc(C(c2ccccc2Cl)C(Cl)Cl)cc1 (stereo not given)	3.3% (inactive)	
COC(=O)Nc1nc2ccc(C(=O)c3cccs3)cc2[nH]1		0.158 µM (active)
CC12CC3CC(C)(C1)CC(N)(C3)C2	5.9% (inactive)	
OCCN(CCO)c1nc(N2CCCCC2)c2nc(N(CCO)CCO)nc(N3CCCCC3)c2n1		12.6 µM (active)
CCOC(=O)c1ncn2c1CN(C)C(=O)c1cc(F)ccc1-2	6.6% (inactive)	
CC[N+](CC)(CC)CCOc1cccc(OCC[N+](CC)(CC)CC)c1OCC[N+](CC)(CC)CC	-2.88% (inactive)	
COc1ccc(CCN(C)CCCC(C#N)(c2ccc(OC)c(OC)c2)C(C)C)cc1OC (stereo not given)	11.2% (inactive)	
CCC1(c2ccccc2)C(=O)NCNC1=O	4.91% (inactive)	
